# Laboratory results taken from PubChem BioAssay.
# Several values for one entry are separate records, joined by “and”; a condition that tells them apart may be missing. Identical values can stand only once. Records with an inconclusive call do not appear. The source holds several records for some structures; these can differ, active in one and inactive in another. Activity calls are given as the source filed them.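 Rule for the calls, unless noted: active = compounds whose cell count with miR-34 switched on is under 0.7 times the count with it off; inactive = the rest.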
# What was measured:
# [1] = sensitizers of A549 cells to miR-34 induction, primary screen, imaging, A549 dox-inducible miR-34, nuclei and caspase counts (AID 1347080); conditions: A549 miR-34 inducible, Hoechst nuclei count, 48 h
# [2] = phospholipid biosynthesis inhibitors in animal cells, primary screen, cell-based, LOPAC library, screen 4 (AID 1347384; call rule not given here); conditions: phospholipid biosynthesis inhibition screen, at 10 µM
# [3] = survival rescue of mitochondrial mutant cells in low glucose, primary screen, MELAS cybrids, Rieske KO mouse fibroblasts, CellTiter-Glo (AID 1508586;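 active = mean z-score across replicates of 1.96 or higher in either the MELAS or the Rieske mutant cell line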;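 note: z relative to plate mean and SD of compound and empty wells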)
# [4] = target: NAD(+) hydrolase SARM1 (Homo sapiens) (UniProt Q6SZW1); experiment: SARM1 TIR NADase inhibitors, cell lysate, NAD-Glo luminescence (AID 1508614;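 active = compound whose remaining NAD level is above about 45 nM, limit read from the data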;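 note: higher remaining NAD means stronger inhibition of SARM1 NADase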); conditions: SAM-TIR HEK293T lysate NADase, at 1 µM, stronger effect = higher value
# [5] = target: Mitogen-activated protein kinase 7 (Homo sapiens) (UniProt Q13164); experiment: ERK5 transactivation activators in reporter cells, primary screen, cell-based, HTS (AID 1508626;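 active = luciferase signal above three times the same-plate solvent-only control wells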;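 note: luciferase driven by Gal4-ERK5 fusion binding five Gal4 sites before minimal TATA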); conditions: HeLa Gal4-ERK5 transactivation, 18 h, at 5 µM, stronger effect = higher value
# [6] = viability rescue of complex I mutant cybrids, primary screen, cell-based, galactose medium, ATP luminescence (AID 1645843;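 active = z-score of at least 1.8 in each of two replicates, scored against plate mean and spread of sample wells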;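 note: positive z means more ATP and so rescue of galactose-driven cybrid death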); conditions: complex I mutant cybrid cells, 72 h, stronger effect = higher value
# [7] = JHH-DIPG-1 glioma cell viability, MIPE5.0 library, CellTiter-Glo luminescence, qHTS (AID 1347067; cut-off not given, nearly all actives have AC50 up to about 26 µM;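 note: cells exposed to compound for 48 hours before readout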); conditions: JHH-DIPG-1 glioma viability, CellTiter-Glo ATP luminescence
# [8] = modifiers of HSF1 nuclear foci, imaging, Selleck Cancer Library (AID 1347162; in the data active = plate-normalised HSF1 focus index below about 0.46); conditions: human cells, at 10 µM; SSMD: measured here: HSF1 foci SSMD mean; cell count: measured here: cell number; plate-normalised HSF1 focus index: stronger effect = lower value
# [9] = SU-DIPG-XXV glioma cell viability, MIPE5.0 library, qHTS (AID 1347068; cut-off not given, nearly all actives have IC50 up to about 30 µM)
# [10] = LFS_MB_P medulloblastoma growth inhibition, cell-based, chromothripsis tumors, cisplatin or BGB combos (AID 1671449; in the data active = inhibition above about 80%;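 note: cells exposed for 96 hours; 0% = vehicle DMSO and 100% = killing by high DMSO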); conditions: LFS_MB_P medulloblastoma cells
# [11] = HDN33 neuroblastoma growth inhibition, cell-based, chromothripsis tumors, cisplatin or BGB combos (AID 1671450; in the data active = inhibition above about 80%;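 note: cells exposed to compound for four days; 0% = vehicle DMSO and 100% = cell killing by high DMSO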); conditions: HDN33 neuroblastoma cells, stronger effect = higher value
# [12] = ICB984 medulloblastoma cell growth inhibition, synergistic combos for chromothripsis tumors, cisplatin or BGB combos (AID 1671451; call rule not given here;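 note: cells exposed for 96 hours before readout; 0% = vehicle DMSO and 100% = killing by high DMSO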); conditions: ICB984 medulloblastoma cells, drug combinations, stronger effect = higher value
# [13] = LFS_MB_1R medulloblastoma cell growth inhibition, synergistic combos for chromothripsis tumors, cisplatin or BGB combos (AID 1671452; in the data active = inhibition above about 80%;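 note: cells exposed for 96 hours before readout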); conditions: LFS_MB_1R medulloblastoma cells, stronger effect = higher value
# [14] = HTB85 osteosarcoma cell growth inhibition, synergistic combos for chromothripsis tumors, BGB or cisplatin IC20 combos (AID 1671453; in the data active = inhibition above about 80%;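 note: cells exposed for 96 hours before readout; 0% = vehicle DMSO and 100% = high DMSO killing control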); conditions: HTB85 osteosarcoma cells, drug combinations, stronger effect = higher value
# [15] = CRL2098 osteosarcoma cell growth inhibition, synergistic combos for chromothripsis tumors, BGB or cisplatin IC20 combos (AID 1671454; in the data active = inhibition above about 80%;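 note: cells exposed for 96 h before readout; 0% = vehicle DMSO and 100% = killing by high DMSO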); conditions: CRL2098 osteosarcoma cells, drug combinations, stronger effect = higher value
# [16] = HD-MB03 medulloblastoma cell growth inhibition, synergistic combos for chromothripsis tumors, BGB or cisplatin IC20 combos (AID 1671455; in the data active = inhibition above about 83%;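 note: 0% = vehicle DMSO and 100% = high DMSO as cytotoxic control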); conditions: HD-MB03 medulloblastoma cells, stronger effect = higher value
# [17] = stronger effect = lower value, cell number ratio, induced over uninduced
# [18] = measured here: relative caspase fold change +Dox/-Dox
# [19] = measured here: total cells with miR-34 induction, stronger effect = lower value
# [20] = measured here: total cells without miR-34 induction
# [21] = MELAS cybrid survival, CellTiter-Glo 48 h, stronger effect = higher value
# [22] = Rieske KO mouse fibroblast survival, CellTiter-Glo 72 h
# [23] = measured here: combination with BGB IC40, at 0.05 µM
# Sequence of NAD(+) hydrolase SARM1 (Homo sapiens) (Q6SZW1 whole entry, looked up, the tested form may be a part): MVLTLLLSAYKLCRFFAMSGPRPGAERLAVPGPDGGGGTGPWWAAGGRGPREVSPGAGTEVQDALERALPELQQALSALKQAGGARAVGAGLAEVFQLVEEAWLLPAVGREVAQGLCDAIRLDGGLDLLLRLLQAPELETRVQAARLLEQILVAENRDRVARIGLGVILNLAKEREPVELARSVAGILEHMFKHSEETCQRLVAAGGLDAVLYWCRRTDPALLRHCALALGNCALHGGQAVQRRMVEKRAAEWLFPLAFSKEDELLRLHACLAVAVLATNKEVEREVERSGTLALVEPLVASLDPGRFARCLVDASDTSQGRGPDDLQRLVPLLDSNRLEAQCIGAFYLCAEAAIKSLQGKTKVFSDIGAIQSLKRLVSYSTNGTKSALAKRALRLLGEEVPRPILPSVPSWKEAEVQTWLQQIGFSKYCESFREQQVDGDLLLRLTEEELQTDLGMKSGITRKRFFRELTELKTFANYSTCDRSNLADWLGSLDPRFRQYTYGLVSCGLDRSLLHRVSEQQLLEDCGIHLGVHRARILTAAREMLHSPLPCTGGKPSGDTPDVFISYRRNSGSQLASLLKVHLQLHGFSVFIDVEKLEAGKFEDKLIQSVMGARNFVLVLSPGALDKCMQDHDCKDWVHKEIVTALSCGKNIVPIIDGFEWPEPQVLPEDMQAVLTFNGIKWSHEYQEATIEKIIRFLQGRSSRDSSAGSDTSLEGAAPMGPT
# Sequence of Mitogen-activated protein kinase 7 (Homo sapiens) (Q13164 whole entry, looked up, the tested form may be a part): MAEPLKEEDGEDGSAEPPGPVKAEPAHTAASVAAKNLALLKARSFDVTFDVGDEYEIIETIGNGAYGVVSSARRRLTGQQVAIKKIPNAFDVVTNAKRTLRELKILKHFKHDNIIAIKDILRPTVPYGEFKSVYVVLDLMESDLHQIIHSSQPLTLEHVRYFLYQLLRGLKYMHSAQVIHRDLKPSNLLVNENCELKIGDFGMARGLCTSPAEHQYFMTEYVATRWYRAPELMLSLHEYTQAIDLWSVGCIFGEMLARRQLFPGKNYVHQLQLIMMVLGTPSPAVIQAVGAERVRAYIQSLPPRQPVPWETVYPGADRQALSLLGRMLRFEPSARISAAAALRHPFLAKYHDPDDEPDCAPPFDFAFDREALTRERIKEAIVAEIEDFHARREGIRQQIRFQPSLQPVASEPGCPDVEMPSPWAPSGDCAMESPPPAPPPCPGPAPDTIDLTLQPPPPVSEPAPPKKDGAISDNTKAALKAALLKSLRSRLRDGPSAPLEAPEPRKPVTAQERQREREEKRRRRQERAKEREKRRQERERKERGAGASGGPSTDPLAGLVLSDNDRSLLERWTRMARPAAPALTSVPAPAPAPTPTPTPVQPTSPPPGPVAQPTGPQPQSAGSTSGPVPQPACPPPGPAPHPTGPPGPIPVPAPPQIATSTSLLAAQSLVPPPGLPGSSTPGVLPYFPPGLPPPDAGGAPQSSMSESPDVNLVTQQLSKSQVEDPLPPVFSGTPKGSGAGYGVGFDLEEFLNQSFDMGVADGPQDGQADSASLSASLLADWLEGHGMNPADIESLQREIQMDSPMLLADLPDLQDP
compound,measurement,setting,value
C=CC(N)CCC(=O)O (configuration not stated),fold change,[1]; [17],0.942 (inactive) and 0.866 (inactive) and 0.941 (inactive)
same,fold change,[1]; [18],1.9 and 1.11 and 2.08
same,cell count,[1]; [19],9530 and 8830 and 11000
same,cell count,[1]; [20],10100 and 10200 and 11700
same,outcome,[2],inactive
same,z-score,[3]; [21],-0.0921 (inactive)
same,z-score,[3]; [22],0.0881
same,remaining NAD,[4],10 nM (inactive)
same,luciferase signal,[5],92 AU (inactive)
same,z-score,[6],0.155 (inactive)
CC(=O)OCC1=C(C(=O)O)N2C(=O)[C@@H](NC(=O)Cc3cccs3)[C@H]2SC1,fold change,[1]; [17],1.04 (inactive) and 0.943 (inactive) and 0.907 (inactive)
same,fold change,[1]; [18],2.01 and 1.12 and 1.53
same,cell count,[1]; [19],10600 and 8990 and 11000
same,cell count,[1]; [20],10300 and 9530 and 12100
same,outcome,[2],inactive
same,z-score,[3]; [21],-0.988 (inactive)
same,z-score,[3]; [22],-1.16
same,remaining NAD,[4],10 nM (inactive)
same,luciferase signal,[5],52 AU (inactive)
same,z-score,[6],0.015 (inactive)
Nc1nc(F)nc2c1ncn2[C@@H]1O[C@H](CO)[C@@H](O)[C@@H]1O,outcome,[7],inactive
same,fold change,[1]; [17],1.1 (inactive) and 1.04 (inactive)
same,fold change,[1]; [18],0.763 and 0.78
same,cell count,[1]; [19],2060 and 1630
same,cell count,[1]; [20],1870 and 1560
same,SSMD,[8],0.111
same,cell count,[8],6840
same,plate-normalised HSF1 focus index,[8],1.01 (inactive)
same,z-score,[3]; [21],4.36 (active)
same,z-score,[3]; [22],1.07
same,z-score,[6],0.045 (inactive) and -0.22 (inactive)
C[C@H]1c2cccc(O)c2C(O)=C2C(=O)[C@]3(O)C(O)=C(C(N)=O)C(=O)[C@@H](N(C)C)[C@@H]3[C@@H](O)[C@@H]21,fold change,[1]; [17],0.948 (inactive) and 0.723 (inactive) and 0.815 (inactive)
same,fold change,[1]; [18],0.896 and 4.48 and 1.65
same,cell count,[1]; [19],1440 and 3910 and 7870
same,cell count,[1]; [20],1520 and 5410 and 9650
same,outcome,[2],inactive
same,z-score,[3]; [21],0.0416 (inactive) and -0.292 (inactive)
same,z-score,[3]; [22],-2.32 and -1.86
same,remaining NAD,[4],10 nM (inactive)
same,luciferase signal,[5],64 AU (inactive)
same,z-score,[6],2.63 (active) and 2.23 (active)
CCCCC(=O)O[C@]1(C(=O)CO)[C@@H](C)C[C@H]2[C@@H]3CCC4=CC(=O)C=C[C@]4(C)[C@@]3(F)[C@@H](O)C[C@@]21C,outcome,[7],inactive
same,outcome,[9],inactive
same,remaining NAD,[4],10 nM (inactive)
same,luciferase signal,[5],80 AU (inactive)
CO[C@@]1(NC(=O)CSCC#N)C(=O)N2C(C(=O)O)=C(CSc3nnnn3C)CS[C@@H]21,fold change,[1]; [17],1.01 (inactive) and 0.961 (inactive)
same,fold change,[1]; [18],1.5 and 1.13
same,cell count,[1]; [19],11000 and 9300
same,cell count,[1]; [20],10900 and 9680
same,outcome,[2],inactive
same,z-score,[3]; [21],-0.493 (inactive)
same,z-score,[3]; [22],-0.322
same,remaining NAD,[4],10 nM (inactive)
same,luciferase signal,[5],108 AU (inactive)
same,z-score,[6],0.77 (inactive)
C[C@]12CC[C@@H]3c4ccc(O)cc4CC[C@H]3[C@@H]1CCC2=O,fold change,[1]; [17],0.96 (inactive) and 0.932 (inactive) and 0.881 (inactive)
same,fold change,[1]; [18],1.22 and 1.44 and 1.06
same,cell count,[1]; [19],9000 and 8450 and 7620
same,cell count,[1]; [20],9370 and 9060 and 8650
same,SSMD,[8],2.44
same,cell count,[8],6870
same,plate-normalised HSF1 focus index,[8],1.13 (inactive)
same,outcome,[2],inactive
same,z-score,[3]; [21],0.711 (inactive) and 0.373 (inactive)
same,z-score,[3]; [22],0.46 and -0.298
same,remaining NAD,[4],10 nM (inactive)
same,luciferase signal,[5],28 AU (inactive)
same,z-score,[6],-0.23 (inactive) and -0.335 (inactive)
O=C(O)CCCCCCCC(=O)O,fold change,[1]; [17],0.959 (inactive) and 0.941 (inactive)
same,fold change,[1]; [18],0.966 and 3.31
same,cell count,[1]; [19],9890 and 11100
same,cell count,[1]; [20],10300 and 11800
same,outcome,[2],inactive
same,remaining NAD,[4],10 nM (inactive)
same,luciferase signal,[5],24 AU (inactive)
same,z-score,[6],0.635 (inactive)
same,inhibition,"[10]; at 0.5 µM, stronger effect = higher value",14.6% (inactive)
same,inhibition,"[10]; measured here: combination with BGB IC20, at 0.005 µM",-16.4%
same,inhibition,"[10]; measured here: combination with BGB IC40, at 0.005 µM",-8.17%
same,inhibition,[10]; [23],6.68%
same,inhibition,"[10]; measured here: combination with cisplatin, at 0.5 µM, stronger effect = higher value",8.46%
same,inhibition,"[10]; measured here: combination with cisplatin, at 5 µM, stronger effect = higher value",-13.6%
same,inhibition,"[11]; BGB combo, at 5 µM",-29.2%
same,inhibition,[11]; at 0.5 µM,-40.9% (inactive)
same,inhibition,"[11]; cisplatin combo, at 5 µM",-22.7%
same,inhibition,"[11]; measured here: with BGB IC20 combination, at 0.5 µM",-45.6%
same,inhibition,"[11]; measured here: with cisplatin IC20 combination, at 0.5 µM",-37.4%
same,inhibition,"[11]; single agent, at 5 µM",-34.5%
same,inhibition,"[12]; BGB IC20 combo, at 0.005 µM",-5.6%
same,inhibition,"[12]; BGB IC40 combo, at 0.005 µM",-44.6%
same,inhibition,"[12]; BGB IC40 combo, at 0.05 µM",-20.8%
same,inhibition,[12]; at 0.5 µM,-26.1% (inactive)
same,inhibition,"[12]; cisplatin combo, at 0.05 µM",-24.1%
same,inhibition,"[12]; cisplatin combo, at 0.5 µM",-19.2%
same,inhibition,"[12]; cisplatin combo, at 5 µM",-29.2%
same,inhibition,"[12]; measured here: 5 uM single agent, at 5 µM",-20.6%
same,inhibition,[13]; at 0.5 µM,-28.5% (inactive)
same,inhibition,[13]; [23],-23.1%
same,inhibition,"[13]; measured here: combination with cisplatin, at 0.5 µM",-37.2%
same,inhibition,"[13]; measured here: combination with cisplatin, at 5 µM",-71.3%
same,inhibition,[14]; at 0.5 µM,-17.1% (inactive)
same,inhibition,"[14]; measured here: with BGB IC20, at 0.5 µM",-39.9%
same,inhibition,"[14]; measured here: with BGB IC20, at 5 µM",-68.2%
same,inhibition,"[14]; measured here: with cisplatin IC20, at 0.5 µM",-8.83%
same,inhibition,"[14]; measured here: with cisplatin IC20, at 5 µM",0.863%
same,inhibition,"[14]; single agent, at 5 µM",-30.9%
same,inhibition,[15]; at 0.5 µM,-76.3% (inactive)
same,inhibition,"[15]; measured here: combination with BGB at IC20, at 0.5 µM",-57.7%
same,inhibition,"[15]; measured here: combination with cisplatin at IC20, at 0.5 µM",-93.4%
same,inhibition,[16]; at 0.5 µM,-14.1% (inactive)
same,inhibition,"[16]; measured here: combo with BGB at IC20, at 0.5 µM",-13.8%
same,inhibition,"[16]; measured here: combo with cisplatin at IC20, at 0.5 µM",-19.9%
CCCCCN(CCCCC)C(=O)C(CCC(=O)O)NC(=O)c1ccc(Cl)c(Cl)c1 (configuration not stated),fold change,[1]; [17],1 (inactive) and 0.871 (inactive) and 0.904 (inactive)
same,fold change,[1]; [18],0.913 and 1.58 and 1.45
same,cell count,[1]; [19],9880 and 9710 and 9580
same,cell count,[1]; [20],9840 and 11100 and 10600
same,outcome,[2],inactive
same,z-score,[3]; [21],0.699 (inactive) and -0.377 (inactive)
same,z-score,[3]; [22],-0.146 and -1.36
same,remaining NAD,[4],10 nM (inactive)
same,z-score,[6],2.69 (active) and 0.255 (inactive)
O=C1c2c(O)cccc2Cc2cccc(O)c21,fold change,[1]; [17],0.891 (inactive)
same,fold change,[1]; [18],1.8
same,cell count,[1]; [19],11600
same,cell count,[1]; [20],13000
same,z-score,[3]; [21],0.308 (inactive)
same,z-score,[3]; [22],0.465
same,remaining NAD,[4],10 nM (inactive)
same,luciferase signal,[5],180 AU (inactive)
OC(CCN1CCCCC1)(c1ccccc1)c1ccccc1,fold change,[1]; [17],0.941 (inactive)
same,fold change,[1]; [18],1.61
same,cell count,[1]; [19],9230
same,cell count,[1]; [20],9810
same,z-score,[3]; [21],-1.04 (inactive)
same,z-score,[3]; [22],-0.829
same,remaining NAD,[4],10 nM (inactive)
same,luciferase signal,[5],36 AU (inactive)
